From PubChem BioAssay
Active and inactive are the calls of the source.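 How the source made its calls: active means z-score of at least 1.8 in each of two replicates, scored against plate mean and spread of sample wells; inactive means the rest.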

Experiment: galactose survival enhancers in mitochondrial complex I cybrids – cell-based, galactose medium, ATP luminescence, primary screen (AID 1645843);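 further: positive z means more ATP and so rescue of galactose-driven cybrid death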
Conditions: complex I mutant cybrid cells, 72 h, active compounds read high
In the case of `CC(Oc1ccc2c(c1)OCO2)C(=O)N(Cc1nccn1C)C(C)C` (centres undefined), the z-score is reported as -0.22 (inactive). In the case of `Cn1ncc(NC(=O)CCc2cn3ccccc3n2)n1`, the z-score is reported as 0.67 (inactive). For `O=C(CC1CCCCCC1)N1CCC(n2cc(C3CC3)nn2)CC1`, the z-score was -0.455 (inactive). With `Cc1cc(C(=O)N2CCCC(C)C2)c2ccc(C)c(C)c2n1` (centres undefined) the z-score was -0.505 (inactive). In the case of `O=C(Nc1cccc(-c2cscn2)c1)c1ccc2nccnc2c1`, the z-score is reported as -0.95 (inactive). With `OCCCCCNc1nccc(-c2cnn(-c3ccccc3F)c2)n1` the z-score was -0.905 (inactive). In the case of `C=C1C2(C(=O)N3CCCC(COC)C3)CCC(C2)C1(C)C` (centres undefined), the z-score is reported as -0.525 (inactive). In the case of `c1ccc(Cc2noc(-c3cccc4nccnc34)n2)cc1`, the z-score is reported as 2.6 (active). With `CC(CCCC(C)(C)O)CCN1CCC(N(C)CCO)CC1` (centres undefined) the z-score was -0.505 (inactive). In the case of `Cc1ccc2c(C(=O)N3CCCC(C#N)C3)cc(-c3cnn(C(C)C)c3)nc2c1` (centres undefined), the z-score is reported as -0.52 (inactive). With `CC(Cc1cccnc1)n1cnc2sc3c(c2c1=O)CCCCC3` (centres undefined) the z-score was 0.91 (inactive). In the case of `COCc1cn(CC2CCN(C(=O)CC3CCCCCC3)CC2)nn1`, the z-score is reported as -0.465 (inactive). With `Cc1ccc2nc(Cn3cnc4ccc(F)cc4c3=O)cn2c1` the z-score was -0.15 (inactive). In the case of `COC(=O)CCC(=O)N1CCc2[nH]nc(-c3ccc4c(c3)OCO4)c2C1`, the z-score is reported as -0.12 (inactive). For `CC(C)n1cc(-c2cc(C(=O)N3CCC(C)(C)C3)c3ccc(F)cc3n2)cn1`, the z-score was 0.14 (inactive). In the case of `CCc1ncc(C(=O)N2CCCC(Cn3cc(-c4ccccc4)nn3)C2)cn1` (centres undefined), the z-score is reported as 0.19 (inactive). For `Cc1ccc(F)cc1-c1cccc(C(=O)c2nccn2C)c1`, the z-score was -0.54 (inactive). With `CCn1ncc2[nH]c(-c3cc(F)ccc3-n3cccn3)nc21` the z-score was -0.185 (inactive). For `Cc1ccccc1C1CCCN(C(=O)CCC(C)C)C1` (centres undefined), the z-score was -0.255 (inactive). For `O=C(Nc1ccncc1)c1ccc2c(c1)OCCO2`, the z-score was 0.445 (inactive). In the case of `CC(=O)NCCC1CCN(C(=O)C(C)Oc2cc(C)c(Cl)c(C)c2)CC1` (centres undefined), the z-score is reported as -0.5 (inactive). In the case of `CCCC(C)N(CC)C(=O)c1ccc(C#CC(C)(C)O)o1` (centres undefined), the z-score is reported as -0.525 (inactive). For `c1ccc(C(CCn2ccnc2)NC2CCCCCC2)cc1` (centres undefined), the z-score was -0.47 (inactive). With `COc1ccc(CCC(C)NC2CC(C)(C)NC(C)(C)C2)cc1` (centres undefined) the z-score was -0.505 (inactive). With `CCN(CC)C(CNCc1ccc(OC)c(F)c1)c1ccco1` (centres undefined) the z-score was -0.84 (inactive). In the case of `CCCCCC(=O)N1CCC(n2cc(C3CCCCC3)nn2)CC1`, the z-score is reported as -0.415 (inactive). For `CCCn1nc(NC(=O)Cn2ccc(-c3ccccc3F)n2)c2ccccc21`, the z-score was -1.28 (inactive). For `CCc1n[nH]c2c1CN(C(=O)c1cc(C)nc3ccc(F)cc13)CC2`, the z-score was -0.42 (inactive). With `O=C(C1CCCCCC1)N1CCc2[nH]nc(C3CCC3)c2C1` the z-score was 0.435 (inactive). With `CC(C)c1n[nH]c2c1CN(C(=O)C1CCCCCC1)CC2` the z-score was -0.485 (inactive). For `CCCC(CCC)N[C@H](CO)Cc1ccccc1`, the z-score was -0.345 (inactive). With `CN1CCN(Cc2cnc3ccccc3c2)CC1CCO` (centres undefined) the z-score was 0 (inactive). In the case of `CC(C)Cc1cn(C2CCN(C(=O)C3CCCCCC3)CC2)nn1`, the z-score is reported as -0.435 (inactive). With `Cc1nsc(NC(=O)NCc2ccccc2OC(F)(F)F)n1` the z-score was 0.2 (inactive). In the case of `O=C1CCCc2occ(C(=O)N3CCc4[nH]nc(C5CCC5)c4C3)c21`, the z-score is reported as 0.15 (inactive). For `O=C(CCn1cnnn1)N1CCc2[nH]nc(-c3ccc4c(c3)OCO4)c2C1`, the z-score was 0.465 (inactive). For `Cc1c(C(=O)N2CCSCC2)c(-c2ccccc2)nn1-c1ccccc1`, the z-score was 1.96 (inactive). In the case of `CCCn1cc(-c2ccnc(NCc3cn4cccc(C)c4n3)n2)c(C)n1`, the z-score is reported as -1.07 (inactive). For `Cc1ccccc1-c1noc(C2CC(C(C)C)=NO2)n1` (centres undefined), the z-score was 1.73 (inactive).
